# Several values for one entry are separate records, joined by “and”; a condition that tells them apart may be missing. Equal values may be shown once. Records with an inconclusive call do not appear. Where a call stands in place of a potency, no number is given. Activity calls are given as the source filed them. Unless noted, calls come from the whole dose curve; as a rule, active = well fitted curve in the direction sought with a large enough effect; inconclusive = small, poorly fitted or top-dose-only effect, or another doubt; inactive = no such curve, though single readings can be large; an effect the other way counts as inactive or inconclusive.
# Assays:
# [1] = target: ATP-dependent 6-phosphofructokinase (Trypanosoma brucei brucei) (UniProt O15648); assay: qHTS Assay to Find Inhibitors of T. brucei phosphofructokinase: hit validation (AID 492961);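 note: luminescence reports ADP formed as PFK phosphorylates fructose-6-phosphate with ATP; series mostly up to about 51 µM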
# How it was run: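 Measures ADP output of PFK (1.25 nM) at 0.1 mM ATP, 0.5 mM F6P, pH 8.0 TEA buffer with 5 mM MgCl2. No-enzyme wells define full inhibition; uninhibited enzyme wells define zero.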
# [2] = target: Ubiquitin carboxyl-terminal hydrolase 1 (Homo sapiens) (UniProt O94782); assay: Inhibitors of USP1/UAF1: Pilot qHTS (AID 504865); note: nearly all actives have a fitted effect of over 35% in size; note: potency is the fitted concentration of half-maximal effect
# How it was run: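 1nM USP1/UAF1 + cpd, 15 min RT; start w/ Ub-Rho 150nM final; kinetic FL 480/540 nm, 6 reads q60 s. Buffer 50mM HEPES pH 7.8, 0.5mM EDTA, 1mM TCEP, 0.01% Tween-20, 0.1 mg/ml BSA.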
# [3] = target: D(1A) dopamine receptor (Homo sapiens) (UniProt P21728); assay: HTS Assay for Allosteric Agonists of the Human D1 Dopamine Receptor: Primary Screen for Agonists (AID 488981)
# How it was run: (§1)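 Calcium flux in an inducible, force-coupled HEK293 Trex D1 line (overnight at 30 C): agonist mode is the 180 s kinetic read after compound; potentiator mode is the following 180 s read after dopamine at EC20.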
# [4] = target: D(1A) dopamine receptor (Homo sapiens) (UniProt P21728); assay: HTS Assay for Allosteric Agonists of the Human D1 Dopamine Receptor: Primary Screen for Potentiators (AID 488982)
# How it was run: as §1
# [5] = target: D(1A) dopamine receptor (Homo sapiens) (UniProt P21728); assay: HTS Assay for Allosteric Agonists of the Human D1 Dopamine Receptor: Primary Screen for Antagonists (AID 488983);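 note: calcium flux response to an EC80 dopamine challenge measured with no-wash dye; nearly all actives have a fitted effect of over 65% in size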
# How it was run: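 Calcium flux readout, no-wash dye, inducible HEK293 T-REx D1 line (force-coupled). Compound added after 10 s baseline, 180 s kinetic read; then dopamine at EC80, further 180 s read.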
# [6] = Validation screen for small molecules that induce genotoxicity in human embryonic kidney (HEK293T) cells expressing luciferase-tagged ELG1 (AID 493106)
# How it was run: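 qHTS format; 2,000 HEK293T ELG1-luc cells/well; 23 nL compound via pin tool; 16 hr, 37 °C/5% CO2; ONE-Glo, 30 min RT; luminescence read.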
# [7] = target: ATPase family AAA domain-containing protein 5 (Homo sapiens) (UniProt Q96QE3); assay: Validation screen for small molecules that inhibit ELG1-dependent DNA repair in human embryonic kidney (HEK293T) cells expressing luciferase-tagged ELG1 (AID 493107);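 note: cells co-treated with the DNA-damaging agent 5-fluorouridine alongside compound; series mostly up to about 46 µM; inhibitors lower the ELG1-luciferase luminescence signal; nearly all actives have a fitted effect of over 70% in size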
# How it was run: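 ELG1-luciferase HEK293T reporter; 5-fluorouridine + compound/DMSO, 16 hr, 37 °C, 5% CO2; ONE-Glo 30 min RT; luminescence read, qHTS format.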
# [8] = target: Thyrotropin-releasing hormone receptor (Homo sapiens) (UniProt P34981); assay: qHTS for Small Molecule Agonists and Allosteric Enhancers of Human TRH Receptor: Validation Screen for Agonists (AID 493127;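 active = calcium activation more than 3 SD above the typical response in the agonist read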;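 note: intracellular calcium rise by fluo-8 fluorescence before TRH EC20 addition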); details: TRH receptor agonist cell assay; at 2 µM; stronger effect = higher value
# How it was run: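 Read-out: intracellular calcium release measured kinetically by FDSS (fluo-8, ex 480/em 530 nm), 1 reading/s after a 10-cycle baseline. TRHR cells, 2000/well, cultured 18 h at 33.5C, dye-loaded at room temp. Compound-evoked positive calcium signal flags agonists.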
# [9] = Nrf2 qHTS screen for inhibitors: Validation (AID 493153; active = well fitted inhibition curve with a large enough effect in the main read-out, with a control signal flat, not every such curve was filed as active); details: Potency: luciferase luminescence; viability change: measured here: cytotoxicity max response
# How it was run: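 Concentration-response test in A549 ARE_Fluc reporter cells (5% FBS OPTI-MEM), compound exposure 18-24 h at 37°C, 5% CO2. Cell viability measured first by CellTiter-Fluor fluorescence; ARE-driven luciferase luminescence then measured as Nrf2 activity.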
# [10] = target: Galactokinase (Homo sapiens) (UniProt P51570); assay: qHTS Validation Assay for Inhibitors of Human Galactokinase (GALK) (AID 493189)
# How it was run: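 Luminescence from leftover ATP (Kinase-Glo Plus, 10 min) served as read-out after a 1 h room-temperature reaction of 5 nM GALK, 100 uM galactose and 35 uM ATP at pH8.0.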
# [11] = Validation screen for small molecules that induce DNA re-replication in SW480 colon adenocarcinoma cells (AID 504364)
# How it was run: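 Read-out: total Hoechst intensity of nuclei by fluorescence scanning imager; hits raise the fraction of nuclei with elevated DNA content. Cells received compound for 48 hr at 37 C before a 40 min stain.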
# [12] = target: Peptidyl-prolyl cis-trans isomerase NIMA-interacting 1 (Homo sapiens) (UniProt Q13526); assay: qHTS Validation Assay to Find Inhibitors of Pin1 (AID 504536; active = well fitted inhibition curve with a large enough effect in the polarisation, with a control signal flat, not every such curve was filed as active; the % refers to the polarisation)
# How it was run: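 Fluorescence polarization competition: compounds (titration) displace HiFluor-488-labeled Pin1-1b peptide from Pin1 (0.3 uM final) in pH 7.5 HEPES buffer with DTT, 10 min at room temperature; %Activity normalized to no-enzyme wells, curves fitted.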
# [13] = target: Phosphoglycerate kinase, glycosomal (Trypanosoma brucei brucei) (UniProt P07378); assay: qHTS Validation Assay to Find Inhibitors of Phosphoglycerate Kinase (AID 504547)
# How it was run: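 Luminescence end-point (Kinase-Glo Plus, 10 min) after a 60 min room-temperature coupled reaction. GAPDH at 100nM final supplies 1,3-BPG to PGK. Buffer: 100mM TEA pH 7.6, 5mM MgCl2, 0.01% Tween-20. Wells lacking PGK served as controls.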
# [14] = target: phosphoglycerate mutase (Leishmania major) (UniProt Q4Q090); assay: qHTS Validation Assay to Find Inhibitors of Phosphoglycerate Mutase (AID 504548);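 note: end-point luminescence from Kinase-GloPlus after the PGAM reaction; series mostly up to about 58 µM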
# How it was run: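 L. major PGAM (1.25nM final) was added to substrate buffer and pinned compound, incubated 45 minutes at room temperature, then Kinase-GloPlus added; luminescence read after 10 minutes. Buffer: 100 mM TEA pH 7.6, 5 mM MgCl2, 0.01% Tween-20.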
# [15] = qHTS for Inhibitors of ATXN expression: Validation of Cytotoxic Assay (AID 588349)
# How it was run: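 Cytotoxicity counter-screen: HEK293 cells exposed to compound titrations, 72 hr, 37 degrees C. Read-out is intracellular ATP (CellTiter Glo luminescence) as a viability measure.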
# [16] = qHTS for Inhibitors of ATXN expression: Validation (AID 588378); note: series mostly up to about 57 µM; nearly all actives have a fitted effect of over 75% in size
# How it was run: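 Cells: HEK293-ATXN2-FFLuc, phenol-red free DMEM, 2 h attachment. Compound pin-transfer, 24 h, 37 degrees C, 5% CO2. CellTiter-Fluor 30 min, Ex405/Em525; Bright-Glo 5 min, luminescence 2 s exposure.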
# [17] = target: DNA dC->dU-editing enzyme APOBEC-3G (Homo sapiens) (UniProt Q9HC16); assay: qHTS for inhibitors of Vif-A3G interactions: Validation (AID 588379)
# How it was run: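 Yellow fluorescence (Ex 488, Em 500-530) of Vif-coexpressing HeLa A3G-eYFP cells, scanned by Acumen cytometer, reports blocked A3G degradation. Cells plated at 700/well overnight at 37 deg C before compound addition, then a further overnight compound incubation at 37 deg C.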
# [18] = target: Estrogen receptor (Homo sapiens) (UniProt P03372); assay: qHTS assay for small molecule agonists of estrogen receptor alpha signaling (AID 588514; calls by dose curve; note: nearly all actives have a fitted effect of over 70% in size)
# How it was run: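 Read-out: CCF4 fluorescence from a beta-lactamase reporter in ER-alpha-UAS-bla HEK 293 cells after 18 hrs of compound exposure at 37 C. Normalized to 20 nM 17-beta-estradiol (100%) and DMSO (0%).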
# [19] = target: Estrogen receptor (Homo sapiens) (UniProt P03372); assay: qHTS assay for small molecule antagonists of estrogen receptor alpha signaling (AID 588513; active = well fitted curve in the direction sought with a large enough effect in the signal ratio, with a control signal flat, not every such curve was filed as active; the % refers to the signal ratio)
# How it was run: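 Beta-lactamase reporter, antagonist mode, HEK 293 GripTite cells; 0.5nM E2 stimulus, 18 h, 37 C; CCF4 dye 2 h RT; fluorescence. IC50 and efficacy from Hill fits, normalized to E2 and DMSO.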
# [20] = target: Androgen receptor (Homo sapiens) (UniProt P10275); assay: qHTS assay for small molecule agonists of androgen receptor signaling (AID 588515; active = well fitted curve in the direction sought with a large enough effect in the signal ratio, with a control signal flat; the % refers to the signal ratio); details: AR-UAS-bla HEK293, beta-lactamase ratio, agonist 16 h; stronger effect = higher value
# How it was run: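 Stimulation of an AR-responsive β-lactamase reporter in GripTite HEK293 cells was measured after 16 h compound exposure at 37 °C, via CCF4 fluorescence after 2 h RT. EC50 from Hill fits, normalized to R1881 at 30 nM.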
# Androgen receptor (Homo sapiens), sequence (P10275 whole entry, looked up): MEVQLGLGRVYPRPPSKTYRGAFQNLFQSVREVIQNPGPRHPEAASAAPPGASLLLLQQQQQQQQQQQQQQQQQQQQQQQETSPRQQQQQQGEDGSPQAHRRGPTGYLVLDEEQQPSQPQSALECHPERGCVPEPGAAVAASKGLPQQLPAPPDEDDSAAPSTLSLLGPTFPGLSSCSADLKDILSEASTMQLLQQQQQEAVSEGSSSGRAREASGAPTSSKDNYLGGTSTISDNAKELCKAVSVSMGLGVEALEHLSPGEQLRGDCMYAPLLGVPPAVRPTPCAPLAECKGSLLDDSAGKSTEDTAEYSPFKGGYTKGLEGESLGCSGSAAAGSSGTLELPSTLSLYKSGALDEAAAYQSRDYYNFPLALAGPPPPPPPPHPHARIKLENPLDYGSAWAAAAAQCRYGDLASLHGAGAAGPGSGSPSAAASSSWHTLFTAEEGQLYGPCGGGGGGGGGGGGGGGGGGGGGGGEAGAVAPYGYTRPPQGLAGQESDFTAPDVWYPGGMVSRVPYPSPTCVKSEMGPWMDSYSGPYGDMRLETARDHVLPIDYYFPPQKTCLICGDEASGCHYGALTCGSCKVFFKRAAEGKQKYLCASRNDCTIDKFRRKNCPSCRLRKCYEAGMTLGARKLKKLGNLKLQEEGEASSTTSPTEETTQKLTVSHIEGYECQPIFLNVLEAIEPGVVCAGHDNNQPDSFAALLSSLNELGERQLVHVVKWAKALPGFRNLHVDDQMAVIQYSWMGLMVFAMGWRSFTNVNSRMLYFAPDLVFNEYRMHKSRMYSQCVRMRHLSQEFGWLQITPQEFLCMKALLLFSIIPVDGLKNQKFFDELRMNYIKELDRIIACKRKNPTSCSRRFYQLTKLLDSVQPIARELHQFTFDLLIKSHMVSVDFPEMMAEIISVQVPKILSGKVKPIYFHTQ
# Estrogen receptor (Homo sapiens), sequence (P03372 whole entry, looked up): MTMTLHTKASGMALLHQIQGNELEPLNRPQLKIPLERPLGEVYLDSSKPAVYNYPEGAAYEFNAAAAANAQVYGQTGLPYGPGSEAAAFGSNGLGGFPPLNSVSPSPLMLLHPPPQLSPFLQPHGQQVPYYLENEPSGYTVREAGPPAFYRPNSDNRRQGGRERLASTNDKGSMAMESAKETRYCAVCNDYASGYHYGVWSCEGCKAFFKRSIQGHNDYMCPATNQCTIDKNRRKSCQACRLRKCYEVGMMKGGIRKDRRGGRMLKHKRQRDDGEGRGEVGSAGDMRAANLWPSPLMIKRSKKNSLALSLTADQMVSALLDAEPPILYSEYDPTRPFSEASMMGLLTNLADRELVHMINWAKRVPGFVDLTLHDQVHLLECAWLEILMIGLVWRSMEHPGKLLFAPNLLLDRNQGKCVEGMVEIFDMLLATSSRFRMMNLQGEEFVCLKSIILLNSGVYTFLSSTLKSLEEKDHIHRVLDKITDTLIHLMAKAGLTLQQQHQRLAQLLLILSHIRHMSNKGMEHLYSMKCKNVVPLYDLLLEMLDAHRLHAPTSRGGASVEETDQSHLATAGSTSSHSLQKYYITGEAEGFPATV
# Ubiquitin carboxyl-terminal hydrolase 1 (Homo sapiens), sequence (O94782 whole entry, looked up): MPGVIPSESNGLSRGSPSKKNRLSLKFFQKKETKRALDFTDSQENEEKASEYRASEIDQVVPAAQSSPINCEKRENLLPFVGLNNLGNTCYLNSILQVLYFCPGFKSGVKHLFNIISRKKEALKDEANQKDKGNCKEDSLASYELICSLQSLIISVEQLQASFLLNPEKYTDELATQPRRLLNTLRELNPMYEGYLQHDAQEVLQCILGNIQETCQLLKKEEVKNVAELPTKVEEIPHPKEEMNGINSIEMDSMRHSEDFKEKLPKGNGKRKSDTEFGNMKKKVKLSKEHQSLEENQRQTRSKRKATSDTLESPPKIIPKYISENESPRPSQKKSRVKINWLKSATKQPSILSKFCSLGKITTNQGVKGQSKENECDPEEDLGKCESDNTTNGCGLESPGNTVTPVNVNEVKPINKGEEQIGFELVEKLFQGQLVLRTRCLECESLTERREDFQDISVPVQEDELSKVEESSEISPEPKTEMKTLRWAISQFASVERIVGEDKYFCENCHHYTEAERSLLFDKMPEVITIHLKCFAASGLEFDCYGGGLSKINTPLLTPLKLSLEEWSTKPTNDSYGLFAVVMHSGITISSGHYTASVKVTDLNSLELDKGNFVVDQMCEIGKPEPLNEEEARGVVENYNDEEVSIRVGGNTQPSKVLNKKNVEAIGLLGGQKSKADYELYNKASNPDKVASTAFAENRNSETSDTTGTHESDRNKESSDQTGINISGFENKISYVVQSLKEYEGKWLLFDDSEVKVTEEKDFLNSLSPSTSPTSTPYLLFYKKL
# DNA dC->dU-editing enzyme APOBEC-3G (Homo sapiens), sequence (Q9HC16 whole entry, looked up): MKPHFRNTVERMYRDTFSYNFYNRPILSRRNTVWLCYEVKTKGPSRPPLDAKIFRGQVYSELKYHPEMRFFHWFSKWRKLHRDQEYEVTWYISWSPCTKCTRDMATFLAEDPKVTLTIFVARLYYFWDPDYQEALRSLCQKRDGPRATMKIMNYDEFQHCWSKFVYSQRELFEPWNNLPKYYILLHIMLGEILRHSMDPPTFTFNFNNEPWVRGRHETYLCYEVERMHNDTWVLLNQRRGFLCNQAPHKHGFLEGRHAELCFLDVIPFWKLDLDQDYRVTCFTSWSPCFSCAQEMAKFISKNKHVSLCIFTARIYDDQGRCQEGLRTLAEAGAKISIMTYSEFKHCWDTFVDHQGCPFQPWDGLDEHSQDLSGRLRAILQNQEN
# ATP-dependent 6-phosphofructokinase (Trypanosoma brucei brucei), sequence (O15648 whole entry, looked up): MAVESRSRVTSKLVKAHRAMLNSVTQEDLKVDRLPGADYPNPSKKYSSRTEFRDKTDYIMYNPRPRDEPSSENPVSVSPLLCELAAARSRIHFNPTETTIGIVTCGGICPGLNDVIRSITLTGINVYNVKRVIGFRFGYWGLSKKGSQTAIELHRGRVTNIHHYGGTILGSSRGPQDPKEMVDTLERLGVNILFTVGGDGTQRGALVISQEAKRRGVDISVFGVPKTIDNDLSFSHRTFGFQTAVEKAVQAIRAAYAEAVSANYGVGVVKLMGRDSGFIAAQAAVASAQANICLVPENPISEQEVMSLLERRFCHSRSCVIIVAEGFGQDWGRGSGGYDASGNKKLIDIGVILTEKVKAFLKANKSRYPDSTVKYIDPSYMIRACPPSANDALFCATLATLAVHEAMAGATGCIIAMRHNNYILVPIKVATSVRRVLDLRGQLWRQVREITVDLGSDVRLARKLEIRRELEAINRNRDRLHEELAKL
# D(1A) dopamine receptor (Homo sapiens), sequence (P21728 whole entry, looked up): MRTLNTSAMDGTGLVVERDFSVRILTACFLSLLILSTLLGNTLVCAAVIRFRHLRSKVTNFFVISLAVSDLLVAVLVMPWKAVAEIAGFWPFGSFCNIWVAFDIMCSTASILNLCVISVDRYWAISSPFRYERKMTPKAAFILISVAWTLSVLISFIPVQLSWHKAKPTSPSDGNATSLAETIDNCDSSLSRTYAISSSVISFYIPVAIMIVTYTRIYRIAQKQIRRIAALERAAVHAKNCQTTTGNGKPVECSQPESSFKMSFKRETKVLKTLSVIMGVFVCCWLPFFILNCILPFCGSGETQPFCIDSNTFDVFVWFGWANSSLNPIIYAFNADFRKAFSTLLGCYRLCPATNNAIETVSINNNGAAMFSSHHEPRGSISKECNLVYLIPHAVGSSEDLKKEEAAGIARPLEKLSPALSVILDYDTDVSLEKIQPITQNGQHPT
# Galactokinase (Homo sapiens), sequence (P51570 whole entry, looked up): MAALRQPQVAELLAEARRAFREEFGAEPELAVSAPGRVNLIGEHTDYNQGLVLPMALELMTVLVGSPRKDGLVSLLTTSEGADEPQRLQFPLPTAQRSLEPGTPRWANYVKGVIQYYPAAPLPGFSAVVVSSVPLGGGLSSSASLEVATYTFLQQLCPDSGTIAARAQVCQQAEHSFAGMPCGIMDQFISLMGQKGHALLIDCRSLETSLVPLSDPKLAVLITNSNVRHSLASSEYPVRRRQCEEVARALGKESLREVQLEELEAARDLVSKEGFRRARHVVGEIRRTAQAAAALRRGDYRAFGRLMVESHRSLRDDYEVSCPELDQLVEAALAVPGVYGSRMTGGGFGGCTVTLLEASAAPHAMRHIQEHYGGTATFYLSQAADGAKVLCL
# Thyrotropin-releasing hormone receptor (Homo sapiens), sequence (P34981 whole entry, looked up): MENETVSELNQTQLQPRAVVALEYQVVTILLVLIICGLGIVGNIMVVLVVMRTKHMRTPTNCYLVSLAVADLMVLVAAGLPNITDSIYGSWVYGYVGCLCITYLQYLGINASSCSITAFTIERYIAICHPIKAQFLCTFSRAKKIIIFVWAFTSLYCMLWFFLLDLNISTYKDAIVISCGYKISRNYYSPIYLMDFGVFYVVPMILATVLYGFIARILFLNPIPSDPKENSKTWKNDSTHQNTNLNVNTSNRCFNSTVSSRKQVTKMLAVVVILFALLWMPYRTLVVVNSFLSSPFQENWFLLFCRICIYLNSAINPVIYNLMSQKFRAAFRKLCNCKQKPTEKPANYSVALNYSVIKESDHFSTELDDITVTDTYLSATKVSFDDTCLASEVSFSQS
# phosphoglycerate mutase (Leishmania major), sequence (Q4Q090 1-553): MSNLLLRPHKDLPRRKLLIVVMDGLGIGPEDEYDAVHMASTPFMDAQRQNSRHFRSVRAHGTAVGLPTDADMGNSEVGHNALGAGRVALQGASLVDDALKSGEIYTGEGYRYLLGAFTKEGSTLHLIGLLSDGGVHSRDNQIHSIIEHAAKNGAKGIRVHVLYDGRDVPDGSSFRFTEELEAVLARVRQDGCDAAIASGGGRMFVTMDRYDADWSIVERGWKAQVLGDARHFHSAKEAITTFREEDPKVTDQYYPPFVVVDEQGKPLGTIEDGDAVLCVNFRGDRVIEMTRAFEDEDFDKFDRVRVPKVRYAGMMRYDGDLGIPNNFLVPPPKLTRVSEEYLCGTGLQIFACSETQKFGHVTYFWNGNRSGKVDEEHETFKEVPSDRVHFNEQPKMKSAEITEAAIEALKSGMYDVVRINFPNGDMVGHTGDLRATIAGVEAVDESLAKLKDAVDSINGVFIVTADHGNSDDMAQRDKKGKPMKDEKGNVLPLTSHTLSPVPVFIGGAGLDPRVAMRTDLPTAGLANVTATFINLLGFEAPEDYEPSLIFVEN
smiles,measurement,setting,value
Nc1ccc2cc3ccc(N)cc3nc2c1,outcome,[1],inactive
same,Potency,[2],inactive
CN1CCC(Nc2ncc3ncnc(Nc4ccc(F)c(Cl)c4)c3n2)CC1,outcome,[1],inactive
same,Potency,[2],inactive
COc1ccccc1N1CCN(CCN2C(=O)CC3(CCCC3)CC2=O)CC1,outcome,[3],inactive
same,outcome,[4],inactive
same,Potency,[5],inactive
same,outcome,[6],inactive
same,Potency,[7],inactive
same,activation,[8],2.31% (inactive)
same,Potency,[9],inactive
same,viability change,[9],9.42%
same,outcome,[10],inactive
same,outcome,[11],inactive
same,outcome,[12],inactive
same,outcome,[13],inactive
same,outcome,[14],inactive
same,Potency,[2],inactive
same,outcome,[15],inactive
same,Potency,[16],inactive
same,outcome,[17],inactive
CCCCCCCCCCCCCC[N+](C)(C)C,outcome,[1],inactive
same,Potency,[2],50.1 µM (active)
O=C(Nc1ccc(Cl)cc1)Nc1ccc(Cl)c(Cl)c1,outcome,[1],inactive
same,Potency,[2],inactive
same,outcome,[18],inactive
CN1CCCN(C(c2ccccc2)c2ccc(Cl)cc2)CC1 (stereo unspecified),Potency,[2],inactive
Cc1ccc(O)cc1,Potency,[2],inactive
CC(C)C(C)(C)C(C)(C)C(C)(C)S,outcome,[19],inactive
same,outcome,[18],inactive
same,activation,[20],-7.25% (inactive) and 10.8% (inactive)
OC(CCCN1CCCCC1)(c1ccccc1)c1ccccc1,Potency,[2],inactive
C1N2CN3CN1CN(C2)C3,Potency,[2],inactive
C[C@]12CCC(=O)C=C1CC[C@@H]1[C@@H]2[C@@H](O)C[C@@]2(C)[C@H]1CC[C@]2(O)C(=O)COC(=O)CCC(=O)O,activation,[8],-0.0625% (inactive)
same,outcome,[10],inactive
same,outcome,[11],inactive
NCC(=O)O,Potency,[2],inactive
same,outcome,[17],inactive
OCc1c[nH]c2ccccc12,Potency,[2],inactive
same,activation,[20],-13.7% (inactive)
CCCCCCCCCCCCCCCC[N+](C)(C)Cc1ccccc1,Potency,[2],50.1 µM (active)
CCCCCCCCCCCC[N+](C)(C)Cc1ccccc1,activation,[20],-8.21% (inactive)
CN(C(=O)C(Cl)Cl)c1ccc(OC(=O)c2ccco2)cc1,Potency,[2],inactive
O=C(CCCCC(=O)Nc1c(I)cc(I)c(C(=O)O)c1I)Nc1c(I)cc(I)c(C(=O)O)c1I,Potency,[2],inactive
Nc1c[n+](N2CCOCC2)no1,Potency,[2],inactive
same,outcome,[17],inactive
COc1cc(C=O)ccc1O,Potency,[2],inactive
same,outcome,[17],inactive
same,outcome,[19],inactive
same,outcome,[18],inactive
O=C(c1ccccc1)c1ccccc1,activation,[20],19.2% (inactive) and -0.683% (inactive)
CCN(CC)CCOc1ccc(/C(=C(\Cl)c2ccccc2)c2ccccc2)cc1,activation,[20],-16% (inactive)
Cc1cc(C(C)(C)C)c(O)c(C(C)(C)C)c1,Potency,[2],inactive
Cc1ccc2c(Cl)cc(Cl)c(O)c2n1,Potency,[2],inactive
O=C(Oc1ccccc1)c1ccccc1O,outcome,[18],inactive
Nc1ccc(O)cc1,outcome,[19],inactive
Cc1ncc(CO)c(CO)c1O,Potency,[2],inactive
CC(=O)OC/C=C(C)/C=C/C=C(C)/C=C/C1=C(C)CCCC1(C)C,Potency,[2],inactive
same,outcome,[19],inactive
same,outcome,[18],inactive
C[C@@H](C1=C(CCN(C)C)Cc2ccccc21)c1ccccn1,Potency,[2],inactive
same,outcome,[17],inactive
COC(=O)c1c(Cl)c(Cl)c(C(=O)OC)c(Cl)c1Cl,Potency,[2],inactive
same,outcome,[18],inactive
CC(=O)OCC[N+](C)(C)C,Potency,[2],inactive
Nc1cccc2c(N)cccc12,outcome,[18],inactive
same,activation,[20],-5.98% (inactive) and -0.762% (inactive)
CCOC(=O)NNc1nncc2ccccc12,Potency,[2],inactive
CCCC(=O)c1cc(O)c(O)cc1O,outcome,[19],inactive
same,outcome,[18],inactive
same,activation,[20],-9.57% (inactive)
